# Assay outcomes deposited in PubChem by National Center for Advancing Translational Sciences (NCATS).
# Most compounds without a hit are left out; they make up all but 3.2% or so of the library.
# Tau FP inhib = qHTS for Inhibitors of Tau Fibril Formation, Fluorescence Polarization; Microtubule-associated protein tau (Homo sapiens), P10636; K18 P301L tau heparin fibrillization, Alexa594 FP, 6 h; Potency, µM (top dose mostly 57.7 µM), for inactives: at the top dose activity, negative = inhibition, usual class: inhibitors; 0.39% of 280,000 active; also: nearly all actives have a fitted effect of over 55% in size
# Target sequence (P10636 561-689 P618L limits assumed): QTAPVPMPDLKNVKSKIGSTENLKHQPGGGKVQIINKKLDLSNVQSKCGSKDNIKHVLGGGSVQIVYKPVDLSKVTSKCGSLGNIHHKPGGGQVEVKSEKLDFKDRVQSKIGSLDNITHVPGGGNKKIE
#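 Compound effects on tau fibrillization are measured by Alexa 594 fluorescence polarization (ex 555, em 632 nm). K18 P301L tau is used at 15 uM with 0.24 uM labeled tracer, and 20 uM heparin induces aggregation over 6 hr at 37 C.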
# Tau fluor cs = Counterscreen qHTS for Inhibitors of Tau Fibril Formation, Fluorescence Polarization; tau K18 P301L Alexa594 fluorescence, heparin fibrillization; Potency, µM (series often up to 57.7 µM), inactives show at the highest dose activity change, negative = decrease; 0.93% of 280,000 active; AID 1463, 2008; also: nearly all actives have a fitted effect of over 55% in size
#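 Human K18 P301L tau (15 uM unlabeled plus 0.24 uM Alexa 594-labeled, final) in 100 mM sodium acetate pH 7 was mixed with compound and 20 uM heparin and incubated 6 hr at 37 C.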
# Tau fibril ThT = qHTS for Inhibitors of Tau Fibril Formation, Thioflavin T Binding. recombinant tau K18 P301L (four-repeat tau fragment), heparin-induced fibrillization, ThT fluorescence. Potency, µM (highest dose often 57.4 µM), without a hit: top-dose activity, negative = inhibition, hits mostly inhibitors. Microtubule-associated protein tau (Homo sapiens), P10636. 2.1% of 270,000 active; also: nearly all actives have a fitted effect of over 55% in size
#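 Tau K18 P301L fragment (15 uM unlabeled plus 0.24 uM Alexa 594-labeled) in 100 mM sodium acetate pH 7 with compound, fibrillization induced by 20 uM heparin for 6 hr at 37 C. Thioflavin T (30 uM) added, fluorescence read after 1 hr (ex 450, em 510 nm).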
# GoLoco inh red = qHTS Assay for Inhibitors of RGS12 GoLoco Motif Activity (Red Fluorophore); AID 880, 2007; Potency, µM (highest dose often 61.6 µM), for inactives: top-dose activity, negative = inhibition, actives largely listed as inhibitors; Gai1:RGS12 GoLoco peptide FP, rhodamine, 10 min; 0.44% of 230,000 active; Guanine nucleotide-binding protein G(i) subunit alpha-1 (Homo sapiens), P63096; active = well fitted inhibition curve with a large enough effect, not every such curve was filed as active; inactive = no such curve, though single readings can be large or run the other way; also: nearly all actives have a fitted effect of over 30% in size
# Target sequence (P63096 whole entry, looked up): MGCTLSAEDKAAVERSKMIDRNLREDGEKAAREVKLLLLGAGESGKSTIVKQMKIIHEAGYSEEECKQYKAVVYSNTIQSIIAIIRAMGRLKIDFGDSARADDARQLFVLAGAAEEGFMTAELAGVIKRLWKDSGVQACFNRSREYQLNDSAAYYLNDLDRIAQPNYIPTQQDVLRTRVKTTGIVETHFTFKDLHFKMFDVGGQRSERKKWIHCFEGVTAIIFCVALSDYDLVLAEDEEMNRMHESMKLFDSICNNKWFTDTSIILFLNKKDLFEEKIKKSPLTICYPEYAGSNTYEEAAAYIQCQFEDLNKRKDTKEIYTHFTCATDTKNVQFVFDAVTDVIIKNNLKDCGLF
# TexasRed fluor = Total Fluorescence Counterscreen for Inhibitors of the Interaction of Thyroid Hormone Receptor and Steroid Receptor Coregulator 2; TRb/SRC2 Texas Red total fluorescence interference; Potency, µM (series often up to 106 µM), inactives show at the highest dose fluorescence change, negative = quenching; 0.29% of 280,000 active; active = well fitted curve in either direction with a large enough effect; inconclusive = small, poorly fitted or top-dose-only effect
#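 Human TRβ ligand-binding domain (0.6 uM) and Texas Red SRC2 peptide (20 nM) in Tris buffer with 1 uM T3 and 5% DMSO were incubated with pinned compound for 5 hr at ambient temperature. Total fluorescence was computed as S + 2P (555/632 nm).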
# TRb-SRC2 inh = qHTS for Inhibitors of the Interaction of Thyroid Hormone Receptor and Steroid Receptor Coregulator 2. Thyroid hormone receptor beta (Homo sapiens), P10828. Potency, µM (highest dose often 106 µM), for the others: at the highest dose activity change, negative = inhibition, actives largely listed as inhibitors. 0.065% of 280,000 active. TRbeta-SRC2 peptide binding, fluorescence polarization; receptor liganded with 1 µM T3;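 also: plate controls were bound peptide for no effect and peptide without receptor for full effect; nearly all actives have a fitted effect of over 50% in size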
#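 Compounds were added to 0.6 uM TRb ligand-binding domain and 20 nM Texas Red-labeled SRC2 peptide in Tris buffer containing 1 uM T3, incubated 5 hr at ambient temperature, then read by fluorescence polarization.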
# * hit, by the source's call; ? = inconclusive; . = no result shown; [ ] = dose if it differs, or a comment. Unless noted, calls follow the shape of the dose curve; as a rule, active = well fitted curve in the direction sought with a large enough effect; inconclusive = small, poorly fitted or top-dose-only effect, or another doubt; inactive = no such curve, though single readings can be large; an effect the other way counts as inactive or inconclusive. Unless noted, % is scaled to controls: 0 for no effect and ±100 for the full control effect; potency is read from the fitted curve at half-maximal effect.
SMILES,Tau FP inhib,Tau fluor cs,Tau fibril ThT,GoLoco inh red,TexasRed fluor,TRb-SRC2 inh
CCCN1C(=O)C2(c3ccccc31)c1c(oc3ccccc3c1=O)C(=O)N2CCCOC(C)C (configuration not stated),-11.0%,-8.2%,-2.8%,.,-39.6%,-8.7%
NCCCCCCCCCCNCCCN,.,.,.,.,-0.5%,2.4%
COc1ccccc1C(=O)Nc1nnc(SCC(=O)Nc2ccc3c(c2)oc2ccccc23)s1,-1.5%,-20.0%,?,8.5%,-15.6%,19.0%
O=C(c1ccccc1)N1CCN(c2ccc([N+](=O)[O-])c(NCc3cccnc3)c2)CC1,3.8%,-7.7%,15.8µM*,7.1%,2.3%,3.9%
CC(C)N1C(=O)/C(=C\c2nc3ccccc3c(=O)[nH]2)c2ccccc21,14.8%,?,28.2µM*,-114.4%,-1.6%,6.2%
O=C(N/N=C/c1ccc([N+](=O)[O-])o1)c1sc2ccccc2c1Cl,-4.4%,?,3.55µM*,10.9%,0.0%,5.1%
COc1cc(O)cc(/C=C/c2ccccc2)c1,?,?,-7.9%,4.3%,-0.8%,-3.4%
O=C(Cn1c(=O)c2cccn2c2ccccc21)NCCc1ccccc1,14.1µM*,?,18.3%,.,-1.6%,2.8%
N=c1c(-c2nc3ccccc3[nH]2)cc(C(=O)c2cccs2)nn1-c1ccccc1,-3.9%,-3.9%,-2.3%,-36.1%,0.0%,-6.3%
CC(C)CCOc1ccc(C2N=C(N)Nc3nc4ccccc4n32)cc1 (configuration not stated),9.0%,-9.7%,-10.2%,.,39.8µM*[quencher],-16.1%
O=C(O)/C=C(/C(=O)O)[C@]12CCN3CC4=CCO[C@@H]5CC(=O)N[C@@H]1C5[C@H]4C[C@H]32 (some centres not stated),.,.,.,-0.3%[14.2 µM],.,.
Cc1[nH]n2c(=O)c3c(nc2c1-c1ccccc1)CCC3,-10.9%,-5.1%,-15.7%,3.1%,0.5%,1.0%
O=C1C=CC2=C3c4cc(O)c(O)cc4C[C@@]3(O)COC2=C1,?,?,8.91µM*,0.355µM*,14.4%,-17.9%
CCOC(=O)c1ccc(NC(=O)Nc2cc3c(cc2N2CCCC2)n(C)c(=O)n3C)cc1,11.9%,14.1µM*[quencher],?,.,-1.4%,-4.6%
C=CC(C1=CC(=O)C(OC)=CC1=O)c1ccc(O)cc1 (configuration not stated),?,?,31.6µM*,-6.4%,-0.7%,-7.9%
COc1cccc2c1C(=O)c1c(O)c3c(c(O)c1C2=O)C[C@@](O)(C(=O)CO)C[C@@H]3OC1CC(N)C(O)C(C)O1 (some centres not stated),.,.,.,-4.9%,31.6µM*[fluorescent],20µM*
CCOC(=O)c1ccc(N=Nc2c(C)c(C#N)c(O)[nH]c2=O)cc1,-5.4%,-28.8%,1.41µM*,0.4%,-1.6%,10.2%
COC(=O)c1c(NC(=O)Cc2coc3cc(C)cc(C)c23)sc2c1CCC2,-16.9%,-16.5%,-12.4%,.,?,-2.3%
Cc1nnc(N2CCC(C(=O)NCc3ccc(F)cc3)CC2)c2nn(-c3ccc(Cl)cc3)c(C)c12,-13.2%,-8.3%,?,.,-1.9%,1.8%
CCOc1ccc(C(=O)/C=C/c2cn(CN3CCN(C)CC3)c3ccccc23)cc1,5.4%,12.6µM*[quencher],?,7.8%,-5.4%,4.4%
COc1ccc(-c2csc(Nc3ccccc3)n2)cc1,6.3%,28.2µM*[quencher],?,-2.6%,-3.6%,-0.2%
CC1C/C(=C/c2ccco2)C(=O)/C(=C/c2ccco2)C1 (configuration not stated),?,-29.1%,25.1µM*,16.8%,-1.1%,-3.2%
COc1ccc(N2CSC3=C(C#N)C(c4cc(OC)c(OC)cc4OC)CC(=O)N3C2)c(OC)c1 (configuration not stated),12.6µM*,?,8.91µM*,-8.2%,4.9%,1.5%
Oc1ccc(Nc2nc(-c3ccc(Cl)cc3)cs2)cc1,?,7.94µM*[quencher],3.98µM*,-4.2%,-23.0%,-1.2%
COc1ccc(CNC(=O)Cc2c(C)c3c(cc(C)c4c(C)c(C)oc43)oc2=O)cc1OC,2.9%,0.8%,8.6%,.,-0.3%,-1.7%
SMILES,Tau FP inhib,Tau fluor cs,Tau fibril ThT,GoLoco inh red,TexasRed fluor,TRb-SRC2 inh
O=[N+]([O-])c1cccc(/C=N/n2cnnc2)c1O,-12.4%,-4.7%,15.8µM*,10.8%,-4.2%,3.2%
O=C(CSc1nc(-c2ccccc2)[nH]c1-c1ccccc1)Nc1ccc2c(c1)OCCO2,-14.0%,10µM*[quencher],?,.,-2.2%,0.3%
CC(CCC(=O)O)C1CCC2C3C(=O)CC4CC(=O)CC[C@@]4(C)C3CC(=O)[C@]12C (some centres not stated),6.1%,-1.4%,-1.2%,-3.8%,-2.3%,5.2%
COc1ccccc1CNC(=O)c1ccc(-c2nc(CS(=O)(=O)c3ccc(C)cc3)c(C)o2)cc1,12.9%,-17.8%,-12.2%,.,0.1%,-13.7%
O=C1c2ccccc2C(=O)c2c1oc(C(F)(F)F)c2C(=O)c1ccccc1,-4.0%,?,?,-32.1%,-4.5%,-3.8%
COC(=O)[C@@H]1C[C@@]2(O)[C@H](O)[C@H](O)[C@H](O)C[C@H]2N1Cc1c(F)cccc1Cl,-1.0%,-2.5%,2.0%,-27.0%,2.6%,4.7%
Cc1cccc(NC(=S)N/N=C/c2cccc([N+](=O)[O-])c2)c1,2.3%,-29.8%,-15.7%,-1.3%,0.9%,2.2%
COc1cc2c(cc1OC)C(c1ccc(-c3ccc(Cl)c(Cl)c3)o1)=NCC2,13.1%,?,11.2µM*,7.2%,1.2%,4.4%
CCCCNc1nc2c(c(=O)n(Cc3ccc(Cl)cc3)c(=O)n2C)n1C,18.3%,?,?,.,2.9%,2.0%
CCCCN(CCCC)S(=O)(=O)c1ccc(NC(=O)c2cccs2)cc1,14.1µM*,?,-4.0%,8.2%,1.0%,8.0%
Cc1[nH]nc2c1C(c1ccc(F)cc1)C(C#N)=C(N)O2 (configuration not stated),-1.0%,-2.0%,1.5%,9.3%,-2.7%,-0.9%
